From PubChem BioAssay
Only a selection was taken, and hits are over-represented in it overall.
ALR H2O2 inh: inhibitors of human ALR sulfhydryl oxidase, primary screen, biochemical, H2O2 detection, HRP-luminol luminescence, single point. purified ALR, DTT oxidation. AID 485317, 2010. inhibition, % (test concentration not listed). 3.8% of 290,000 active;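 active = mean replicate inhibition above about 79%, with every replicate also reaching it, limit read from the data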
Target sequence (P55789 whole entry, looked up): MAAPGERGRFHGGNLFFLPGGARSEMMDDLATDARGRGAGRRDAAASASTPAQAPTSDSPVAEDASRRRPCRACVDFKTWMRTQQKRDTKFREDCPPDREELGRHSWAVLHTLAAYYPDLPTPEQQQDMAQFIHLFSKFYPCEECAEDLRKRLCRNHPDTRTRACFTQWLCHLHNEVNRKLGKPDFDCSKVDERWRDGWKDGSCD
PglD inh: C. jejuni PglD acetyltransferase inhibitors, primary screen, biochemical, DTNB colorimetric, single point; UDP-N-acetylbacillosamine N-acetyltransferase PglD (Campylobacter jejuni); purified PglD enzyme, DTNB colorimetric CoA detection; inhibition, % at 12.5 µM; 0.098% of 360,000 active; in the data active = inhibition above about 16%, passing the limit was not always enough
ARNT-TACC3 inh: disruptors of ARNT/TACC3 protein interaction, primary screen, biochemical, AlphaScreen, single concentration; Transforming acidic coiled-coil-containing protein 3 (Homo sapiens), Q9Y6A5; AlphaScreen His-ARNT PAS-B/GST-TACC3 binding, luminescence; TACC3 fragment carries E629A point mutation; inhibition, % at 9.99 µM; 0.66% of 390,000 active; AID 623870, 2012;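 active = mean inhibition of replicates at least 50% and at least half of replicates each reaching 50%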
NRP1-CendR mod: modulators of CendR peptide binding to NRP-1, primary screen, biochemical, fluorescence polarization, uHTS | AID 602438, 2012 | FAM-RPARPAR peptide binding to NRP-1 | Neuropilin-1 (Homo sapiens), O14786 | 0.85% of 360,000 active | inhibition, % at 25 µM;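 active = inhibition or corrected inhibition above about 18%, plus a signal ratio from 0.5 to 1.5, limit read from the data, passing the limit was not always enough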
PDI inh: inhibitors of human PDI, primary screen, biochemical, turbidity, single point, plate reader. Protein disulfide-isomerase (Homo sapiens), P07237. PDI insulin aggregation turbidity, A650, 90 min. inhibition, % at 10 µM. 0.052% of 350,000 active;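 active = mean inhibition across replicates of 30% or more, whatever share of single replicates reach that level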
Target sequence (P07237 whole entry, looked up): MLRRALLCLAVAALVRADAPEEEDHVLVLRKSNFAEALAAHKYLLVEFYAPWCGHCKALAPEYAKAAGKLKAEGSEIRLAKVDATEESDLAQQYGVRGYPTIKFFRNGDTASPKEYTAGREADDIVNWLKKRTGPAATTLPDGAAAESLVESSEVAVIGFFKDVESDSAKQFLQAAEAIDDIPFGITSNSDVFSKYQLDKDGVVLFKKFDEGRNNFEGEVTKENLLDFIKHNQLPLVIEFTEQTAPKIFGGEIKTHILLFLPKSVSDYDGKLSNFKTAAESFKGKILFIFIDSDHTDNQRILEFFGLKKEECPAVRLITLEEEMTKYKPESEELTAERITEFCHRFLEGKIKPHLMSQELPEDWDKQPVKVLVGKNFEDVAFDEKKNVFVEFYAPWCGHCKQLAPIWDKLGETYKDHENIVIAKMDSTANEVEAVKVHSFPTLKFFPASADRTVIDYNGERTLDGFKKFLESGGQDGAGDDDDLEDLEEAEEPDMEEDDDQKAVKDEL
ERp5 inh: inhibitors of ERp5-driven insulin aggregation, primary screen, biochemical, turbidity, absorbance 650 nm, single point | AID 651711, 2012 | inhibition, % at 9.99 µM | Protein disulfide-isomerase A6 (Homo sapiens), Q15084 | 0.05% of 350,000 active | 90 min;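 active = mean replicate inhibition above about 25%, with every replicate also reaching it, limit read from the data, passing the limit was not always enough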
Each line names hits and unclear results; the compound was inactive in the other large screens.

Cc1ccc(S(=O)(=O)N2CCC(C(=O)Nc3ccc(C(C)C)cc3)CC2)cc1	none
CCOC(=O)c1c(CSc2ccc(C)cc2)n(C)c2cc(Br)c(O)c(CN(C)C)c12	ALR H2O2 inh inconclusive
CN(N)c1nc(-c2ccccc2)nnc1C(F)(F)F	NRP1-CendR mod 34.1 (no result: ERp5 inh)
Cc1ccc(/C=C/C2=NN(C)C(=O)CC2)cc1	NRP1-CendR mod 36
CC(=O)OC[C@H]1O[C@@H](Sc2cccc3cccnc23)[C@H](OC(C)=O)[C@@H](OC(C)=O)[C@H]1OC(C)=O	ARNT-TACC3 inh 63.5
CCOC(=O)c1sc(NC(=O)CNCc2cccnc2)c(C(=O)OCC)c1C	none
COC(=O)c1ccc(C2Nc3ccccc3NC3=C2C(=O)CC(C)(C)C3)cc1 (centres undefined)	ALR H2O2 inh 97.0
CC(C)C1(C2CCCC2)NC(=O)NC1=O (centres undefined)	none (no result: ALR H2O2 inh)
CCOC(=O)C1=C(C)NC(=O)NC1c1ccc(N(C)C)cc1 (centres undefined)	none (no result: ALR H2O2 inh)
O=C(CSCc1ccccc1Cl)N1CCN(c2ccccn2)CC1	ALR H2O2 inh 99.1 (no result: ERp5 inh)
CC(NC(=O)COC(=O)c1ccc([N+](=O)[O-])s1)c1ccccc1 (centres undefined)	none (no result: ERp5 inh)
Cc1cc(SCc2ccccc2Cl)nc(=O)[nH]1	ALR H2O2 inh 94
Cc1[nH]n(-c2nc(-c3ccccc3F)cc(=O)[nH]2)c(=O)c1CCO	ARNT-TACC3 inh 45 (no result: PglD inh)
O=S(=O)(Nc1nc2ccccc2nc1NCCO)c1cccc(Cl)c1	none (no result: ERp5 inh)
Cc1cccn2cc(CNc3ccccc3)nc12	ALR H2O2 inh 98 (no result: ERp5 inh)
O=S(=O)(Nc1nc2ccccc2nc1NCC1CCCO1)c1cccc(Cl)c1 (centres undefined)	ALR H2O2 inh 87, ERp5 inh inconclusive
O=C(c1ccc(F)cc1)N1CC(=O)N2[C@H](CO)[C@H](c3ccc(C#CCC4CCCC4)cc3)[C@H]2C1	none (no result: ALR H2O2 inh, PglD inh, ARNT-TACC3 inh, NRP1-CendR mod, PDI inh)
O=C1CNC(=S)N1CCc1ccc(O)c(O)c1	ALR H2O2 inh 99.7 (no result: ARNT-TACC3 inh)
COc1cccc(-c2nc(CS(=O)(=O)CC(=O)Nc3ccccc3Cl)c(C)o2)c1	ALR H2O2 inh 87
O=C(CSCc1ccc([N+](=O)[O-])cc1)NN=C1CCCCCC1	ALR H2O2 inh 87.8
O=C(c1ccncc1)N1CC2(C1)[C@H](c1ccccc1)[C@@H](CO)N2CC1CCOCC1	none (no result: ALR H2O2 inh, PglD inh, ARNT-TACC3 inh, NRP1-CendR mod, PDI inh)
CSC(=NC#N)N1CCN(c2cccc(Cl)c2)CC1	ALR H2O2 inh 93.7 (no result: ERp5 inh)
Cc1cccc(N2CCN(S(=O)(=O)c3ccc(Cl)nc3)CC2C)c1 (centres undefined)	NRP1-CendR mod 27 (no result: PglD inh, ARNT-TACC3 inh)
CCC(=O)N(C)C[C@@H]1Oc2cc(-c3ccccc3OC)ccc2S(=O)(=O)N([C@@H](C)CO)C[C@@H]1C	none (no result: ALR H2O2 inh, NRP1-CendR mod, PDI inh)
Cc1ccc(NC(=O)CSc2nnc(-c3ccco3)c(-c3ccco3)n2)cc1	ALR H2O2 inh 99.1 (no result: ERp5 inh)
COc1ccc(C(=O)N/C(=C\c2cn(C)c3ccccc23)C(=O)N2CCN(C)CC2)cc1	none
CC(=O)Nc1cccc(/C(C)=N/Nc2nc3ccccc3s2)c1	ALR H2O2 inh 97.9 (no result: PglD inh, ARNT-TACC3 inh)
O=C1Nc2ccccc2C12OCCCO2	none (no result: ERp5 inh)
COc1ccc(C(=O)NCC(=O)OCC(=O)c2ccc3c(c2)NC(=O)CO3)cc1OC	none (no result: PglD inh, ARNT-TACC3 inh)
O=C(c1ccccc1)N1Cc2ccccc2[C@H]2OC(c3ccc(OCCCO)cc3)=N[C@@]2(CCS(=O)(=O)c2ccccc2)C1=O	none (no result: ALR H2O2 inh, NRP1-CendR mod, PDI inh)
O=C(C[C@@H]1CC[C@@H]2[C@H](COC[C@H](O)CN2S(=O)(=O)c2cccc(Cl)c2)O1)N1CCCCC1	none (no result: ALR H2O2 inh, NRP1-CendR mod, PDI inh, ERp5 inh)
Cc1occc1C(=O)N/N=C/C=C/c1ccccc1	none (no result: PglD inh)
CCOC(=O)/C=C1\CC(C(=O)OCC)Oc2ccccc21 (centres undefined)	none (no result: ALR H2O2 inh)
COc1ccc(Cn2nnnc2CN2CCOCC2)cc1	none
CCCNC(=O)N1[C@@H]2c3ccc(-c4ccccc4OC)c(=O)n3C[C@H]1[C@H](CO)[C@H]2C(=O)NCC	none (no result: ALR H2O2 inh, NRP1-CendR mod, PDI inh)
O=C(Nc1cccc(C(F)(F)F)c1)C(Sc1cccc[n+]1[O-])c1ccccc1 (centres undefined)	ALR H2O2 inh 78 (no result: PglD inh, ARNT-TACC3 inh)
CN(C)c1ccc(Nc2nc(-c3cccnc3)cs2)cc1	ALR H2O2 inh 95 (no result: PglD inh, ERp5 inh)
COC(=O)C[C@@H]1CC[C@@H]2[C@H](COc3ccc(NC(=O)c4cc(C)on4)cc3C(=O)N2C)O1	none (no result: ALR H2O2 inh, NRP1-CendR mod, PDI inh)
COc1ccc(OC)c(NC(=O)COC(=O)Cc2ccc(-c3ccccc3)cc2)c1	none (no result: ERp5 inh)
C[C@H](CO)N1C[C@H](C)[C@@H](CN(C)C(=O)C2CCC2)Oc2cc(C#C[C@@H](C)O)ccc2S1(=O)=O	none (no result: ALR H2O2 inh, NRP1-CendR mod, PDI inh)
COCC(=O)N1CC2(CN(Cc3ccc(OC)cc3)C2)c2c([nH]c3cc(OC)ccc23)[C@@H]1CO	none (no result: ALR H2O2 inh, PglD inh, ARNT-TACC3 inh, NRP1-CendR mod, PDI inh)
Cc1sc(NC(=O)c2ccccc2F)c(CN2CCCCC2)c1C	ALR H2O2 inh 95 (no result: PglD inh, ERp5 inh)
CC(=O)N(C[C@H]1N[C@H](CO)[C@@H]1c1ccc(-c2cccc(F)c2)cc1)C1CCCC1	none (no result: ALR H2O2 inh, PglD inh, ARNT-TACC3 inh, NRP1-CendR mod, PDI inh)
Cc1ccccc1Nc1nc(CSc2nnc(-c3ccoc3C)n2C)cs1	ALR H2O2 inh 97 (no result: ERp5 inh)
COc1ccc(NC(=O)CSc2nccn2-c2cccc(OC)c2)cc1	ALR H2O2 inh 98 (no result: ERp5 inh)
COc1cccc(-c2nc(CS(=O)(=O)CC(=O)NCc3ccc(Cl)cc3)c(C)o2)c1	NRP1-CendR mod 20.4 (no result: PDI inh)
CCOC(=O)c1sc(NC(=O)CNCc2ccccn2)c(C(=O)OCC)c1C	ARNT-TACC3 inh 48 (no result: PglD inh)
Cc1ccc(S(=O)(=O)NCC(=O)OCc2nnc(-c3ccccc3)o2)cc1C	none (no result: ERp5 inh)
CCCCc1c(C)nc2ccc(C(=O)OCC)cc2c1Cl	ALR H2O2 inh 96.8 (no result: ERp5 inh)
N#Cc1ccccc1S(=O)(=O)N1CCN(C(=O)Cc2coc3cc(O)ccc23)CC1	ALR H2O2 inh 98.9
COc1ccc(S(=O)(=O)N(CCc2ccccc2)CC(=O)N2CCOCC2)cc1	ALR H2O2 inh 98.9 (no result: ERp5 inh)
c1ccc(CCc2ccncc2)cc1	none
C[C@@H]1CN([C@@H](C)CO)C(=O)c2cc(C#CCN(C)C)cnc2O[C@@H]1CN(C)Cc1ccc(C(=O)O)cc1	none (no result: ALR H2O2 inh, NRP1-CendR mod, PDI inh)
CCC(=O)N1C[C@H]2[C@@H](c3ccccc31)[C@H](CO)N2C(=O)Nc1ccccc1	none (no result: ALR H2O2 inh, NRP1-CendR mod, PDI inh)
COc1ccc(N2CCN(C(=O)C3CC(O)CN3S(=O)(=O)c3ccc([N+](=O)[O-])cc3)CC2)cc1 (centres undefined)	ALR H2O2 inh 84 (no result: PglD inh)
COc1cc(-c2n[nH]c(=S)n2C(C)c2ccccc2)cc(OC)c1OC (centres undefined)	ALR H2O2 inh 92.7
CCOC(=O)C1=C(O)C(=O)N(c2ccccc2)C1c1cccc([N+](=O)[O-])c1 (centres undefined)	NRP1-CendR mod 26 (no result: ALR H2O2 inh)
